A short description of assay [1]: qHTS for Inhibitors of Plasmodium falciparum (DD2) proliferation (AID 504314). Note: potency is the fitted concentration of half-maximal effect. Summed up:
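Normalization used 0.29 uM artemisinin as full inhibition and DMSO as baseline. Parasitized erythrocytes were exposed to compounds for 72 h (37C, 5% CO2), then lysed with saponin/Triton buffer containing SYBR Green I.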

Assay [2] can be described thus: qHTS for Inhibitors of Plasmodium falciparum (GB4) proliferation (AID 504315). Note: nearly all actives have a fitted effect of over 50% in size. Note: potency is the fitted concentration of half-maximal effect. Summed up: (§1)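 Parasite growth measured as SYBR Green DNA fluorescence (ex 485, em 535 nm) after overnight lysis following 72 h culture at 37 °C, 0.3% parasitemia, 2.5% hematocrit. Values normalized against DMSO and 0.29 uM artemisinin controls, with plate-stack correction.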
(qHTS replaces the single test concentration by a dilution series.)

The nature of assay [3]: qHTS for Inhibitors of Plasmodium falciparum (7G8) proliferation (AID 504316). Note: series mostly up to about 6.7 µM; nearly all actives have a fitted effect of over 65% in size. Summed up:
as §1

The nature of assay [4]: qHTS for Inhibitors of Plasmodium falciparum (CP250) proliferation (AID 504320). An outline of the steps: as §1
The nature of assay [5]: qHTS for Inhibitors of Plasmodium falciparum (HB3) proliferation (AID 504318). Note: nearly all actives have a fitted effect of over 60% in size. Note: potency is the fitted concentration of half-maximal effect. An outline of the steps:
as §1

This passage reports Potency results from PubChem BioAssay (NCATS).

Records with an inconclusive call do not appear. Values without a mark were called inactive. Activity calls are given as the source filed them. Calls come from the whole dose curve; as a rule, active = well fitted curve in the direction sought with a large enough effect; inconclusive = small, poorly fitted or top-dose-only effect, or another doubt; inactive = no such curve, though single readings can be large; an effect the other way counts as inactive or inconclusive.

With `CCCCC1=CC2=CC(=O)C(C)(OC(=O)CC)C(=O)C2=CN1c1ccc(OC)cc1` (stereo unspecified), the Potency entry in assay [1], in assay [2], in assay [3] and in assay [4] was “inactive” each time.
`O=C(C=Cc1ccc2c(c1)OCO2)c1ccccc1`: the Potency result in assay [1], in assay [2], in assay [5] and in assay [4] was “inactive” each time.
For `COC(=O)C1=C(C(=O)OC)[C@@H]2N(Cc3ccccc3)c3ccccc3[C@@]23C[C@@H](C(=O)OC)N(C(=O)COCc2ccccc2)C3=N1`, the Potency result in assay [1], in assay [2], in assay [5] and in assay [4] was “inactive” each time.
Regarding `COc1ccc2c(c1)O[C@@H](c1cccc(C(F)(F)F)c1)[C@H](OC(=O)N[C@H]1CCCc3ccccc31)C2=O`, the Potency entry in assay [1], in assay [2], in assay [5] and in assay [4] was “inactive” throughout.
Consider `COC(=O)C1(C(=O)OC)CC(CO)C(=O)[C@@H]1c1ccccc1` (stereo partly specified), for which the Potency result in assay [1], in assay [2], in assay [5] and in assay [4] was “inactive” throughout.
`COC(=O)[C@@H](NC(=O)N1CCc2nc(-c3ccccc3)c3c(c2C1)CO[C@@H](C)C3)C(C)C`: the Potency result in assay [1], in assay [2] and in assay [5] was “inactive” in each case.
With `CC=Cc1cc2ccccc2c2c(C(=O)OC)c(C(=O)OC)c(C(=O)OC)n12`, the Potency result in assay [1], in assay [2], in assay [3] and in assay [4] was “inactive” throughout.
Turning to `C=C[C@@]1(C)CC[C@H](O)[C@H]2C(=O)CCC[C@H]21`, the Potency entry in assay [1], in assay [2], in assay [3] and in assay [4] was “inactive” throughout.
Take `CCCCc1nc2c(c3c1C[C@H](C)OC3)CN(C(=O)NCCCC(=O)OCC)CC2`: the Potency entry in assay [1], in assay [2], in assay [5] and in assay [4] was “inactive” throughout.
On to `COC(=O)C1=C(C(=O)OC)[C@@H]2N(C)c3ccccc3[C@@]23C[C@@H](CO)N(C(=O)c2cc(C)oc2C)C3=N1`, for which the Potency result in assay [1], in assay [2], in assay [3] and in assay [4] was “inactive” throughout.
In the case of `CC#CCN1c2ccccc2[C@]23C[C@@H](C(=O)OC)N(C(=O)c4ccc(Br)cc4)C2=NC(C(=O)OC)=C(C(=O)OC)[C@H]13`, the Potency entry in assay [1], in assay [2], in assay [5] and in assay [4] was “inactive” each time.
As for `COC(=O)c1ccccc1S(=O)(=O)N1CCc2nc(COc3ccccc3)c3c(c2C1)CO[C@@H](C)C3`, the Potency result in assay [1], in assay [2], in assay [3] and in assay [4] was “inactive” each time.
Consider `CC(C)CON=C1C[C@@H](O)[C@@H](O)[C@@H]2[C@H]3C(=O)N(C4CCCCC4)C(=O)[C@@H]3CC[C@H]12`, for which the Potency result in assay [1], in assay [2], in assay [5] and in assay [4] was “inactive” each time.
`COC(=O)N[C@@H](c1cccc(C)c1)C(C(C)=O)C(=O)OC` (stereo partly specified): the Potency result in assay [1], in assay [2], in assay [3] and in assay [4] was “inactive” throughout.
In the case of `COc1cc2c(cc1OC)[C@@H]1O[C@](CCCCN3C(=O)c4ccccc4C3=O)(C2)Oc2cc(C)n(-c3ccccc3)c(=O)c21`, the Potency in assay [1] is 1.69 µM (active); in assay [2], 1.35 µM (active); in assay [5], 1.2 µM (active).
Consider `C=CCN1c2ccccc2[C@]23C[C@@H](C(=O)OC)N(C(=O)C4CCC4)C2=NC(C(=O)OC)=C(C(=O)OC)[C@H]13`, for which the Potency result in assay [1], in assay [2], in assay [5] and in assay [4] was “inactive” throughout.
Take `COC(=O)CCCC1=CC2=CC(=O)C(C)(OC(=O)CCc3ccccc3)C(=O)C2=CO1` (stereo unspecified): the Potency result in assay [1], in assay [2], in assay [3] and in assay [4] was “inactive” throughout.
As to `CCCCC1=CC2=CC(=O)C(C)(OC(=O)CC)C(=O)C2=CN1CCc1ccc(Br)cc1` (stereo unspecified), the Potency entry in assay [1], in assay [2], in assay [3] and in assay [4] was “inactive” throughout.
On to `COC(=O)C1=C(C(=O)OC)[C@@H]2N(C)c3ccc(OC)cc3[C@@]23C[C@@H](C(=O)OC)N(S(=O)(=O)c2ccc(OC)cc2)C3=N1`, for which the Potency entry in assay [1], in assay [2], in assay [5] and in assay [4] was “inactive” each time.
On to `COC(=O)CCC(=O)OC1(C)C(=O)C=C2C=C(C3CC3)N(C3CC3)C=C2C1=O` (stereo unspecified), for which the Potency result in assay [1], in assay [2] and in assay [5] was “inactive” in each case.
Take `C=CCNC(=O)N1CCc2nc(COc3ccccc3)c3c(c2C1)CO[C@@H](C)C3`: the Potency entry in assay [1], in assay [2], in assay [5] and in assay [4] was “inactive” throughout.
Turning to `C=CCN1c2ccccc2[C@]23C[C@@H](C(=O)OC)N(S(=O)(=O)CCCC)C2=NC(C(=O)OC)=C(C(=O)OC)[C@H]13`, the Potency result in assay [1], in assay [2], in assay [5] and in assay [4] was “inactive” throughout.
Regarding `CCCCC1=CC2=CC(=O)C(C)(OC(=O)CC)C(=O)C2=CN1c1ccccc1` (stereo unspecified), the Potency result in assay [1], in assay [2], in assay [3] and in assay [4] was “inactive” each time.
For `C=CCN1c2ccccc2[C@]23C[C@@H](C(=O)OC)N(S(=O)(=O)c4c(C)noc4C)C2=NC(C(=O)OC)=C(C(=O)OC)[C@H]13`, the Potency result in assay [1], in assay [2], in assay [5] and in assay [4] was “inactive” throughout.
On to `COC/C=C/C1=CC2=CC(=O)C(C)(OC(=O)c3cnc4ccccc4n3)C(=O)C2=CN1CCCCO` (stereo unspecified), for which the Potency entry in assay [1], in assay [2], in assay [3] and in assay [4] was “inactive” in each case.
For the compound `COC(=O)[C@@H]1[C@@H](C)N(CCc2cc(OC)c(OC)c(OC)c2)C(=O)N[C@H]1c1ccccc1`, the Potency entry in assay [1], in assay [2], in assay [5] and in assay [4] was “inactive” each time.
On to `COC(=O)C1=C(C(=O)OC)[C@@H]2N(C)c3ccc(OC)cc3[C@@]23C[C@@H](C(=O)OC)N(S(=O)(=O)c2cccs2)C3=N1`, for which the Potency result in assay [1], in assay [2], in assay [3] and in assay [4] was “inactive” in each case.
Regarding `C[C@H]1Cc2c(COc3ccccc3)nc3c(c2CO1)CN(S(=O)(=O)c1ccc(C#N)cc1)CC3`, the Potency result in assay [1], in assay [2] and in assay [4] was “inactive” throughout.
In the case of `CCCCS(=O)(=O)N1C2=NC(C(=O)OC)=C(C(=O)OC)[C@@H]3Nc4ccccc4[C@]23C[C@H]1C(=O)OC`, the Potency result in assay [1], in assay [2] and in assay [4] was “inactive” throughout.
